Counter-ions that a name gives are not always drawn.
system: Danio rerio larvae (5 dpf); experiment: excitability to 1-s acoustic pulses, difference vs DMSO (percentage points (treated minus DMSO)); higher = more of the behaviour than the DMSO vehicle control; settings: 10 µM; exposure time: 3 h pre-incubation + 3 h imaging
Procedure: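 5-dpf wild-type zebrafish larvae were imaged in 96-well plates. They were treated with 190 Tocris FDA-approved drugs at 10 µM (1 µl/ml DMSO) for 3 h before and 3 h during imaging at 28.5 °C, 48 larvae per drug. Automated image analysis gave % time moving and optomotor responses. Values are drug group mean minus DMSO vehicle mean (n=844), in percentage points, for 10 behaviours.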

| Structure (SMILES) | excitability to 1-s acoustic pulses |
| --- | --- |
| CCN(CC)CCNC(=O)c1c(C)[nH]c(/C=C2\C(=O)Nc3ccc(F)cc32)c1C [Sunitinib malate] | 14.4 |
| CC(C)(C(=O)O)c1ccc(C(O)CCCN2CCC(C(O)(c3ccccc3)c3ccccc3)CC2)cc1 (stereo not given) [Fexofenadine hydrochloride] | -6.48 |
| CCOC(=O)[C@H](CCc1ccccc1)N[C@H]1CCc2ccccc2N(CC(=O)O)C1=O [Benazepril hydrochloride] | 0.498 |
| O=c1n(CCCN2CCN(c3cccc(Cl)c3)CC2)nc2ccccn12 [Trazodone hydrochloride] | 18.6 |
| Cc1nnc(C(C)C)n1C1C[C@H]2CC[C@@H](C1)N2CC[C@H](NC(=O)C1CCC(F)(F)CC1)c1ccccc1 (stereo in doubt) [Maraviroc] | 8.65 |
| O=C(NCC1CCCCN1)c1cc(OCC(F)(F)F)ccc1OCC(F)(F)F (stereo not given) [Flecainide acetate] | 5.58 |
| CCc1c2c(nc3ccc(OC(=O)N4CCC(N5CCCCC5)CC4)cc13)-c1cc3c(c(=O)n1C2)COC(=O)[C@]3(O)CC | 6.46 |
| CC(C)(C#N)c1cc(Cn2cncn2)cc(C(C)(C)C#N)c1 [Anastrozole] | 3.65 |
| NC(=O)OCC(COC(N)=O)c1ccccc1 [Felbamate] | -4.78 |
| CCCc1nc2c(C)cc(-c3nc4ccccc4n3C)cc2n1Cc1ccc(-c2ccccc2C(=O)O)cc1 [Telmisartan] | 12.8 |
| CN(C)C(=N)NC(=N)N [Metformin hydrochloride] | 4.58 |
| CN1CC(=O)N2[C@H](c3ccc4c(c3)OCO4)c3[nH]c4ccccc4c3C[C@@H]2C1=O [Tadalafil] | 4.84 |
| CC(C)COCC(CN(Cc1ccccc1)c1ccccc1)N1CCCC1 (stereo not given) [Bepridil hydrochloride] | 15 |
| CN/C(=N\CCSCc1nc[nH]c1C)NC#N [Cimetidine] | -2.12 |
| O=C(c1ccc(OCCN2CCCCC2)cc1)c1c(-c2ccc(O)cc2)sc2cc(O)ccc12 [Raloxifene hydrochloride] | 9.93 |
| COc1cc(Nc2c(C#N)cnc3cc(OCCCN4CCN(C)CC4)c(OC)cc23)c(Cl)cc1Cl [Bosutinib] | 6.48 |
| N#C[C@@H]1C[C@@H]2C[C@@H]2N1C(=O)[C@@H](N)C12CC3CC(CC(O)(C3)C1)C2 [Saxagliptin hydrochloride] | 2.82 |
| CC(C)(C(=O)c1cccnc1)c1cccnc1 [Metyrapone] | 12.2 |
| C[C@H]1C[C@@H]2[C@H]([C@@H](O)C[C@@]3(C)[C@H]2CC[C@]3(O)C(=O)CO)[C@@]2(C)C=CC(=O)C=C12 [Methylprednisolone] | 0.503 |
| COc1cc2nc(N3CCN(C(=O)c4ccco4)CC3)nc(N)c2cc1OC [Prazosin hydrochloride] | 13.5 |

| Structure (SMILES) | excitability to 1-s acoustic pulses |
| --- | --- |
| Nc1nc(NC2CC2)c2ncn([C@H]3C=C[C@@H](CO)C3)c2n1 [Abacavir hemisulfate] | -1.97 |
| Cc1cc2c(s1)Nc1ccccc1N=C2N1CCN(C)CC1 [Olanzapine] | 3.32 |
| COC(c1ccccc1)(c1ccccc1)[C@H](Oc1nc(C)cc(C)n1)C(=O)O [Ambrisentan] | -1.87 |
| C[C@H]1O[C@H](O[C@H]2[C@H](O)[C@@H](O)[C@@H](O[C@H]3[C@H](O)[C@@H](O)C(O)O[C@@H]3CO)O[C@@H]2CO)[C@H](O)[C@@H](O)[C@@H]1N[C@H]1C=C(CO)[C@@H](O)[C@H](O)[C@H]1O (stereo not given in full) [Acarbose] | -4.01 |
| CC(C)C(=O)OCC(=O)[C@@]12O[C@H](C3CCCCC3)O[C@@H]1C[C@H]1[C@@H]3CCC4=CC(=O)C=C[C@]4(C)[C@H]3[C@@H](O)C[C@@]12C [Ciclesonide] | 4.96 |
| CCOc1cc(CC(=O)N[C@@H](CC(C)C)c2ccccc2N2CCCCC2)ccc1C(=O)O [Repaglinide] | 9.31 |
| CCC(=O)O[C@]1(C(=O)SCF)[C@H](C)C[C@H]2[C@@H]3C[C@H](F)C4=CC(=O)C=C[C@]4(C)[C@@]3(F)[C@@H](O)C[C@@]21C [Fluticasone propionate] | 1.18 |
| CCCc1nc(C(C)(C)O)c(C(=O)O)n1Cc1ccc(-c2ccccc2-c2nnn[nH]2)cc1 [Olmesartan] | -0.185 |
| COc1cc([C@@H]2c3cc4c(cc3[C@@H](O[C@@H]3O[C@@H]5CO[C@@H](C)O[C@H]5[C@H](O)[C@H]3O)[C@H]3COC(=O)[C@H]23)OCO4)cc(OC)c1O [Etoposide] | 9.69 |
| COCCCOc1cc(C[C@@H](C[C@H](N)[C@@H](O)C[C@H](C(=O)NCC(C)(C)C(N)=O)C(C)C)C(C)C)ccc1OC [Aliskiren hemifumarate] | 12.2 |
| CC(=O)Nc1ccc(O)cc1 [Acetaminophen] | -2.54 |
| C[C@]12CC[C@@H]3c4ccc(O)cc4C[C@@H](CCCCCCCCC[S+]([O-])CCCC(F)(F)C(F)(F)F)[C@H]3[C@@H]1CC[C@@H]2O (stereo not given in full) | 2.14 |
| CCCCCOC(=O)Nc1nc(=O)n([C@@H]2O[C@H](C)[C@@H](O)[C@H]2O)cc1F [Capecitabine] | 4.17 |
| NS(=O)(=O)c1cc(C(=O)O)c(NCc2ccco2)cc1Cl [Furosemide] | 0.211 |
| COc1ccccc1OCC(O)CN1CCN(CC(=O)Nc2c(C)cccc2C)CC1 (stereo not given) [Ranolazine dihydrochloride] | 1.94 |
| Cc1cn([C@H]2C=C[C@@H](CO)O2)c(=O)[nH]c1=O [Stavudine] | 3.23 |
| CC1CNc2c(cccc2S(=O)(=O)N[C@@H](CCCNC(=N)N)C(=O)N2CC[C@@H](C)C[C@@H]2C(=O)O)C1 (stereo not given in full) [Argatroban] | 0.477 |
| CC/C(=C(\c1ccccc1)c1ccc(OCCN(C)C)cc1)c1ccccc1 [Tamoxifen citrate] | 4.58 |
| CC(C)N(CCCCOCC(=O)NS(C)(=O)=O)c1cnc(-c2ccccc2)c(-c2ccccc2)n1 [Selexipag] | 5.77 |
| Nc1nc2[nH]cc(CCc3ccc(C(=O)N[C@@H](CCC(=O)O)C(=O)O)cc3)c2c(=O)[nH]1 [Pemetrexed] | 2.29 |

Source: the supplement of paper PMC9023506
